For one molecule, growth inhibition, inhibition and outcome results are on record in PubChem BioAssay.

Assay [1] can be described thus: antimalarial activity against Dd2 strain (AID 2302;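 active = growth inhibition above 50% at the single 2 µM test dose, taken to imply half-maximal potency below 2 µM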;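 note: 0% = DMSO untreated growth and 100% = chloroquine plus artemisinin killed control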). The conditions noted are these: P. falciparum Dd2 in RBCs, LDH growth readout, 72 h; at 2 µM; stronger effect = higher value.
Assay [2] in a line: HepG2 cytotoxicity, primary screen, cytotoxicity control for P. falciparum antimalarial project, cell-based, ATP luminescence (AID 2303;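 active = inhibition above 50%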;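 note: 0% = DMSO wells and 100% = digitonin-killed cells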). The conditions noted are these: HepG2 viability, 24-48 h, at 10 µM, stronger effect = higher value.
In assay [3] the target is L-lactate dehydrogenase (Plasmodium falciparum (isolate CDC / Honduras)) (UniProt Q27743). The assay can be described thus: PfLDH activity inhibition – cell lysate, 3D7 strain, counter-screen for P. falciparum growth inhibition project (AID 2304).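 Note: 0% = vehicle and 100% = reference inhibitor.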 As to conditions: P. falciparum 3D7 crude extract, LDH APAD/NBT absorbance; at 2 µM; stronger effect = higher value.
Assay [4] is described as follows: inhibition of 3D7 malaria parasite growth – strain 3D7 (AID 2306).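 Note: 0% = DMSO wells and 100% = chloroquine plus artemisinin control wells.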 As to conditions: P. falciparum 3D7 erythrocytic growth, LDH absorbance, 72 h; at 2 µM; stronger effect = higher value.
Assay [5] has as its target Calcium-dependent protein kinase 4 (Plasmodium falciparum (isolate 3D7)) (UniProt Q8IBS5). The assay can be described thus: PfCDPK4 kinase inhibitors, biochemical, TCAMS library (AID 1159588; cut-off not given, nearly all actives have IC50 up to about 0.91 µM). The conditions noted are these: recombinant PfCDPK4, Kinase-Glo ATP depletion luminescence. In general terms: Kinase-Glo measures the ATP left after a reaction by luminescence.

Structures are written as SMILES. Unmarked numbers belong to inactive results. For some assays here: Potency and affinity values are given separately. Calls of active or inactive are those of the source. Unless noted, the rule behind the calls is not given here.

Broadly, the inhibition is the relative decrease from the control value, in per cent.

Chain of L-lactate dehydrogenase (Plasmodium falciparum (isolate CDC / Honduras)) (Q27743 whole entry, looked up): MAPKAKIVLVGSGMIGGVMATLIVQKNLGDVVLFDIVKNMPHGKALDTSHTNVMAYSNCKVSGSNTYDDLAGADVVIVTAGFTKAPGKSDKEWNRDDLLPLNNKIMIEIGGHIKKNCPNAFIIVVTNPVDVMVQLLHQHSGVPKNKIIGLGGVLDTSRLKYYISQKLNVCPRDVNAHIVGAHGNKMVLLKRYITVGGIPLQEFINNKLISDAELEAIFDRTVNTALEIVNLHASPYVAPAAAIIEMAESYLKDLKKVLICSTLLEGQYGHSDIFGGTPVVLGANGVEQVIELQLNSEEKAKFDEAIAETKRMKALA
Chain of Calcium-dependent protein kinase 4 (Plasmodium falciparum (isolate 3D7)) (Q8IBS5 whole entry, looked up): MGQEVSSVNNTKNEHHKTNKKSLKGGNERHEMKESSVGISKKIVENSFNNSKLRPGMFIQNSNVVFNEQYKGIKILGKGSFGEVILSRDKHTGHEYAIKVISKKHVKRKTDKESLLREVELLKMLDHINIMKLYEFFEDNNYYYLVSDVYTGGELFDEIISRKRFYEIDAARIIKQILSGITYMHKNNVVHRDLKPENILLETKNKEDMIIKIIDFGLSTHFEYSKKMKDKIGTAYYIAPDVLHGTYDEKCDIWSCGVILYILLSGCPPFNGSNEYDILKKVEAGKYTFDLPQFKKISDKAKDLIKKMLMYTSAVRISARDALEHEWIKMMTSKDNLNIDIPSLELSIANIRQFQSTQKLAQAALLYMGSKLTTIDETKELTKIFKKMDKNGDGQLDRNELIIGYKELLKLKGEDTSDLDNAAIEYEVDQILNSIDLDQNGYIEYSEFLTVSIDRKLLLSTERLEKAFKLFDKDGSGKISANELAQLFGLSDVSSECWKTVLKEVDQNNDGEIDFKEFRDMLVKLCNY

With `C[C@@H]1C[C@@H]([C@H](O)CC2CC(=O)NC(=O)C2)C(=O)[C@@H](C)C1`, the growth inhibition was 87% (active) in assay [1] and 96% (active) in assay [4]. Also, the inhibition in assay [2] was 46%; in assay [3], -5%. Moreover, in assay [5], the result was inactive.
